# Screening results: PubChem BioAssay, several laboratories
# TIM10 inh – growth inhibitors of TIM10 yeast strain | S. cerevisiae TIM10 strain growth, BacTiter-Glo luminescence, 24 h | inhibition, % at 10 µM | actives 1.4% (n = 330,000) | AID 463195;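 active means inhibition of 40% or more at the single tested concentration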;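 further: wild-type TIM10 isogenic control strain grown at permissive 25 °C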
# tim23-1 inh – tim23-1 yeast growth inhibition. S. cerevisiae tim23-1 growth, BacTiter-Glo luminescence, 24 h. inhibition, % at 20 µM. actives 1.3% (n = 330,000). AID 463212;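 active means growth inhibition of the mutant yeast at or above 50%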;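 further: temperature-sensitive mutant grown at 25 °C; plate controls were DMSO-treated mutant yeast for no effect and medium wells lacking yeast for full effect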
# NALP3 yeast inh – inhibitors of NALP3 inflammasome in yeast; Yeast reconstituted NLRP3/ASC/caspase-1, beta-gal luminescence, 24 h; inhibition, % at 10 µM; actives 0.39% (n = 330,000); AID 2825;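 active means inhibition of 50% or more; inactive means inhibition below 50%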;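 further: plate controls were induced DMSO wells for no effect and uninduced yeast grown without galactose for full effect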
# NALP1 yeast inh – NALP1 inhibition; S. cerevisiae NALP1/ASC/caspase-1 growth, X-gal OD620, 72 h; inhibition, % at 10 µM; actives 0.61% (n = 280,000); AID 2071; in the data active means inhibition mostly above about 24%, no sharp cut-off; inactive means mostly below about 32%
# tim10-1 inh – growth inhibitors of tim10-1 mutant yeast; S. cerevisiae tim10-1 ts strain growth, BacTiter-Glo, 24 h; inhibition, % at 20 µM; actives 2.2% (n = 330,000); AID 463190;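 active means inhibition of at least 40%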;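 further: mutant grown at 25 °C; 0% = DMSO wells with yeast and 100% = wells holding no yeast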
# PfHsp90 yeast 2 – growth inhibition of yeast expressing Plasmodium Hsp90 | S. cerevisiae expressing PfHsp90, BacTiter-Glo ATP, 48 h; yeast lacking PDR1 and PDR3 efflux regulators | actives 0.32% (n = 310,000) | inhibition, % at 9.4 µM | AID 504621;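 active means every replicate shows inhibition above about 80%, whatever the replicate mean, limit read from the data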;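 further: 0% = DMSO neutral controls and 100% = 20 µM radicicol positive controls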
# tim10-1 confirm – tim10-1 yeast growth inhibition, confirmed | inhibition, % at 20 µM | shares compounds with tim10-1 inh | actives 56% (n = 7,400) | S. cerevisiae tim10-1 ts strain growth, BacTiter-Glo, 24 h;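 active means inhibition of yeast growth at or above a set limit in either of two repeat tests at 20 µM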;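 further: tim10-1 mutant grown at permissive 25 °C to find synthetic lethal compounds; 0% = DMSO yeast wells and 100% = medium wells without yeast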
# * hit, by the source's call; . = no result given. A selection: hits, their analogues and other compounds. The true share with any hit is near 4.2%.
SMILES,TIM10 inh,tim23-1 inh,NALP3 yeast inh,NALP1 yeast inh,tim10-1 inh,PfHsp90 yeast 2,tim10-1 confirm
COC(=O)CCNC(=O)c1nn(Cc2ccccc2)c(=O)c2ccccc12,-4.7,-1.4,11.2,6.3,-6.5,-12.2,.
CN(CC(=O)O/N=C(\N)c1ccccn1)S(=O)(=O)c1cc(Cl)ccc1Cl,22.0,34.2,18.8,-13.5,43.4*,0.5,41.5*
CCCCn1c(N)c(N(CCOC)C(=O)c2ccc(Cl)c(S(=O)(=O)N3CCCCC3)c2)c(=O)[nH]c1=O,1.0,16.6,21.8,.,1.3,-6.7,.
COc1ccc(/C=N/NC(=O)c2nnn(-c3nonc3N)c2-c2cccs2)c(OC)c1,-15.6,-5.6,10.9,-11.4,0.9,4.4,.
Cn1nc(C(F)(F)F)c(-c2ccc(Br)cc2)c1NC(=O)c1ccco1,3.3,32.3,12.8,.,40.0*,-14.2,14.4
CCCC(=O)Nc1ccc(NC(=O)C23CC4CC(CC(C4)C2)C3)cn1,30.0,40.5,15.5,-0.2,44.2*,-2.0,32.6*
COc1ccc(-c2cn(Cc3ccc(C(=O)c4ccccc4)cc3)nn2)cc1,-7.3,11.4,18.4,-5.2,-4.5,.,.
CN(C)CCCN(C(=O)c1ccc([N+](=O)[O-])s1)c1nc2cc3c(cc2s1)OCCO3,31.0,21.2,28.0,21.9,43.3*,-0.6,38.5*
Cc1ccc(S(=O)(=O)/N=C2\C=C(Nc3cccc(C(=O)O)c3)C(=O)c3ccccc32)c(C)c1,7.4,35.2,28.2,-11.4,43.7*,-13.1,22.0
COCCn1c(=S)[nH]c2cc(C(=O)N3CC(C)CC(C)C3)ccc2c1=O (centres undefined),-33.4,-7.8,4.3,-3.6,41.1*,-27.6,-61.9
CCSc1ccc2nnc(-c3cccc(F)c3)n2n1,33.4,37.6,28.1,20.7,40.3*,-13.0,34.5*
Cc1cc(NC(=O)c2ccc(F)c(S(=O)(=O)N3CCCCC3)c2)no1,5.9,17.3,12.0,18.0,9.9,17.4,.
O=C(C[n+]1ccc(C(=O)NCCCO)cc1)c1cccc(Br)c1,-16.1,-13.3,12.9,-1.9,3.5,5.4,.
CN(C)c1ccc(C(=S)N2CCN(c3ccccc3)CC2)cc1,32.3,43.3,3.8,-13.4,46.0*,-0.1,36.3*
C/C=C\C(=O)Nc1cccc(C2=NOC3(C2)C[C@H](C(N)=O)N(C(=O)[C@H]2CCC(=O)N2)C3)c1 (some centres undefined),5.5,-11.3,6.1,-2.8,-6.0,.,.
NC1=NC(c2ccccc2)N=C(Nc2ccccc2)N1 (centres undefined),-2.5,12.7,10.2,12.8,17.1,.,.
CCOC(=O)c1nn(-c2ccccc2C)c(=O)cc1OCC(=O)N1CCN(c2ccccc2)CC1,6.0,16.8,15.3,.,14.8,10.3,.
COc1ccc(NC(=O)c2ccccc2F)cc1Cl,-1.5,-7.2,8.7,10.9,-20.1,-27.4,.
O=C(c1nc2ccccc2s1)N1CCN(c2ccccn2)CC1,10.4,28.5,33.2,6.3,45.2*,-9.2,26.8
CCN(CC)CCNc1nc2nonc2nc1NCCN(CC)CC,19.5,11.2,-3.9,.,-5.8,7.9,.
CSC1=C(C#N)C(c2ccccc2Cl)C2=C(N1)c1ccccc1C2=O (centres undefined),29.9,47.0,9.8,-4.1,45.8*,9.1,28.3
COc1ccc2nccc(C(N)=O)c2c1,-6.0,4.2,-1.7,7.1,4.1,19.4,.
COc1cc2c(cc1OC)CN(C(=O)CN1CCN(S(=O)(=O)c3ccc(C)c(C)c3)CC1)CC2,5.2,11.8,9.4,-13.7,9.9,17.0,.
COC(=O)C1=CN(Cc2ccc(OC)cc2)C=C(C(=O)OC)C1c1cc(OC)c(OC)c(OC)c1,17.4,28.1,18.7,11.2,22.0,3.8,.
O=C(Nc1ccc(Nc2ccccc2)cc1)c1ccc(Cl)cc1Cl,-13.4,5.2,25.4,.,-12.5,.,.
SMILES,TIM10 inh,tim23-1 inh,NALP3 yeast inh,NALP1 yeast inh,tim10-1 inh,PfHsp90 yeast 2,tim10-1 confirm
Cc1c(/C=N/NC(=O)CNc2ccccc2)c2ccccn2c1C(=O)c1ccccc1,10.9,28.7,12.8,29.9,40.1*,5.5,19.2
CCN(C(=O)c1ccncc1)c1c(N)n(Cc2ccccc2)c(=O)[nH]c1=O,-4.7,10.0,-3.0,.,2.6,-12.1,.
O=C(CN1CCC(C(=O)c2ccc3c(c2)OCCO3)CC1)NCc1ccc(F)cc1,5.9,-0.8,8.5,19.6,5.0,15.0,.
Cc1cccc(-c2ccc3ncnc(NCc4cccs4)c3c2)c1,12.2,37.7,16.7,.,23.6,-10.3,.
CCOC(=O)C1=C(COC(=O)c2cc(Br)c(Br)s2)NC(=O)NC1C (centres undefined),14.2,20.7,11.4,.,20.5,.,.
CC(NC(=O)c1ccc(CS(C)(=O)=O)cc1)c1cccc2ccccc12 (centres undefined),-3.3,10.4,27.7,6.7,6.8,-15.6,.
Cc1cc(C)n(C(=O)c2ccc([N+](=O)[O-])cc2[N+](=O)[O-])n1,12.4,49.3,2.6,19.9,40.5*,-21.5,30.1
N#C/C(=C\c1cccc(O)c1)c1nc2ccccc2o1,39.8,44.6,18.6,-6.9,23.1,1.5,.
C=CCOC(=O)C(C#N)c1nc2ccccc2nc1N1CCCC1 (centres undefined),17.7,38.2,35.3,17.4,40.6*,25.8,27.8
Cc1ccc(C(=O)Nc2nc(-c3cccnc3)cs2)o1,3.8,-4.4,7.0,-0.9,-10.9,-10.4,.
CC(C)c1ccc(S(=O)(=O)N2CCN(C(=O)Cc3ccsc3)CC2)cc1,13.3,26.7,15.0,.,42.9*,23.9,12.1
CCCC(C(=O)c1ccccc1)n1cncn1 (centres undefined),-5.2,4.8,16.1,10.1,6.2,-25.5,.
O=C(COC(=O)c1cc([N+](=O)[O-])ccc1N1CCOCC1)Nc1ccc(Cl)cc1,-20.7,-52.8,19.9,11.0,-15.8,-24.5,.
COc1ccc(C(=O)NC(C)c2cccnc2)cc1S(=O)(=O)N(C)Cc1ccccc1 (centres undefined),2.4,1.0,5.7,.,-7.4,28.3,.
COC(=O)CSc1nc2c(c(-c3ccco3)c1C#N)CCCC2,24.5,31.4,-0.5,9.2,46.6*,7.1,39.6*
CCOc1ccccc1NC(=O)c1c(NC(=O)CCC(=O)O)sc2c1CCCCC2,21.8,27.8,3.2,-3.0,31.6,-6.1,.
CN1CCN(c2cc(N3CCc4ccccc4C3)c(F)cc2[N+](=O)[O-])CC1,29.8,33.8,14.5,19.8,48.0*,-10.2,38.5*
NS(=O)(=O)c1ccc(N=Nc2ccc(O)c3ncccc23)cc1,6.4,29.8,37.4,-44.3,18.7,39.5,.
Cc1ccc(-c2noc(CN3CCN(C(c4ccccc4)c4ccccc4)CC3)n2)cc1,37.0,24.3,4.4,1.3,41.3*,-5.3,19.0
N/C(=N\OC(=O)c1ccc(F)cc1)c1cccc([N+](=O)[O-])c1,25.3,28.1,14.7,-1.3,47.9*,-7.8,63.0*
